# Measurements from the supplement of paper PMC13380429.
# Tested on: Vero E6 infected with SARS-CoV-2
# Assay: SARS-CoV-2 infection rate relative to infected DMSO; higher = more infection, active = 60 or less
# Conditions: 24 h
row,Structure (SMILES),SARS-CoV-2 infection rate
1,O=C(O)CCNc1cc(N2CCc3ccccc3CC2)nc(-c2ccccn2)n1 (10 µM),101% (inactive)
2,CC(=O)OCC(=O)[C@@]1(O)CC[C@H]2[C@@H]3CCC4=CC(=O)CC[C@]4(C)[C@@]3(F)[C@@H](O)C[C@@]21C (10 µM),99.5% (inactive)
3,Cc1cc(C(=O)O)sc1C(N)C(=O)O (stereo not given) (10 µM),95% (inactive)
4,CN1CCN(C(=O)O[C@H]2c3nccnc3C(=O)N2c2ccc(Cl)cn2)CC1 (10 µM),108% (inactive)
5,OCc1ccc(O[C@@H]2O[C@H](CO)[C@@H](O)[C@H](O)[C@H]2O)cc1 [gastrodin] (10 µM),106% (inactive)
6,CCOC(=O)c1ccc(NC2CCCCC2)c(N)c1 [ferrostatin-1] (10 µM),94% (inactive)
7,CN[C@H](CC(C)C)C(=O)N[C@H]1C(=O)N[C@@H](CC(N)=O)C(=O)N[C@H]2C(=O)N[C@H]3C(=O)N[C@H](C(=O)N[C@H](C(=O)O)c4cc(O)cc(O)c4-c4cc3ccc4O)[C@H](O[C@H]3C[C@](C)(N)[C@@H](O)[C@H](C)O3)c3ccc(c(Cl)c3)Oc3cc2cc(c3O[C@@H]2O[C@H](CO)[C@@H](O)[C@H](O)[C@H]2O[C@H]2C[C@](C)(NCc3ccc(-c4ccc(Cl)cc4)cc3)[C@@H](O)[C@H](C)O2)Oc2ccc(cc2Cl)[C@H]1O [oritavancin] (10 µM),92% (inactive)
8,O=C(Nc1cccc(C(F)(F)F)c1)Nc1ccc(Br)cc1-c1nnn[nH]1 (10 µM),108% (inactive)
9,Cc1nc(N)sc1-c1ccnc(Nc2ccc(N3CCOCC3)cc2)n1 (0.833333 µM),93% (inactive)
10,CC[C@@]1([C@H]2O[C@H]([C@H]3O[C@@](O)(CO)[C@H](C)C[C@@H]3C)C[C@H]2C)CC[C@H]([C@@]2(C)CC[C@]3(C[C@H](O)[C@@H](C)[C@@H]([C@H](C)[C@H](OC)[C@@H](C)C(=O)O)O3)O2)O1 (10 µM),39% (active)
11,CCCCCCCCCCCCCCCCCC(=O)OCC(O)CO (stereo not given) [monostearin] (10 µM),108% (inactive)
12,CCCCCCCCCCCCCCCCO [1-hexadecanol] (10 µM),110% (inactive)
13,CN1CCC[C@@H]1CCSc1ccc(O)cc1 (10 µM),112% (inactive)
14,N=C(N)SCCc1ccc(OCc2ccc([N+](=O)[O-])cc2)cc1 (10 µM),85.5% (inactive)
15,NCCCC(O)(P(=O)(O)O)P(=O)(O)O [alendronate] (10 µM),110% (inactive)
16,COc1cc2nc(N3CCN(C(=O)COc4c(OC)cccc4C(C)C)CC3)nc(N)c2cc1OC (10 µM),92.5% (inactive)
17,O=C(NCC(=O)N1CCCCC1)Nc1ccc2nnsc2c1 (10 µM),110% (inactive)
18,Nc1nc(N)c(N=O)c(OCC2CCCCC2)n1 (10 µM),54.5% (active)
19,O=C(O)[C@H](O)c1ccccc1 [mandelic-acid] (10 µM),114% (inactive)
20,O=C(/C=C/N1C[C@H]2C[C@@H]1CN2c1ccccn1)c1ccccc1O (10 µM),116% (inactive)

row,Structure (SMILES),SARS-CoV-2 infection rate
1,C=CC[N+]1([C@H]2C[C@H]3[C@@H]4CC[C@H]5C[C@H](O)[C@@H](N6CCOCC6)C[C@]5(C)[C@H]4CC[C@]3(C)[C@H]2OC(C)=O)CCCC1 (10 µM),110% (inactive)
2,C/C(O)=C(\C#N)C(=O)Nc1ccc(C(F)(F)F)cc1 [teriflunomide] (10 µM),108% (inactive)
3,COCC1=C(C(=O)O)N2C(=O)[C@@H](NC(=O)/C(=N\OC)c3csc(N)n3)[C@H]2SC1 [cefpodoxime] (10 µM),104% (inactive)
4,CC(=O)N(C)c1cc(-c2ccnc3c(C(=O)c4cccs4)cnn23)ccc1F [lorediplon] (10 µM),112% (inactive)
5,CC12CCC(C(=O)N(CCCCN3CCN(c4ccccn4)CC3)C1=O)C2(C)C (stereo not given) [piricapiron] (10 µM),103% (inactive)
6,CC(C)(N)C(=O)N[C@H](COCc1ccccc1)C(=O)N1CCC2(CC1)CN(S(C)(=O)=O)c1ccccc12 [ibutamoren] (10 µM),108% (inactive)
7,COc1cccc(-c2ccc([C@@H](Oc3cc(-c4ccc(C[C@H](N)C(=O)O)cc4)nc(N)n3)C(F)(F)F)cc2)c1 (10 µM),102% (inactive)
8,N=C(N)c1ccc(/N=N/Nc2ccc(C(=N)N)cc2)cc1 [diminazene-aceturate] (10 µM),86% (inactive)
9,C=CCN1CC[C@]23c4c5ccc(O)c4O[C@H]2[C@@H](OCCOCCOCCOCCOCCOCCOCCOC)CC[C@@]3(O)[C@H]1C5 [naloxegol] (10 µM),92% (inactive)
10,NCc1ccc(S(N)(=O)=O)cc1 [mafenide] (10 µM),91% (inactive)
11,COc1cc(Cc2cnc(N)nc2N)cc(OC)c1OC [trimethoprim] (10 µM),98.5% (inactive)
12,CCC(=O)OCN1C(=O)C=CC1=O (10 µM),97% (inactive)
13,CCC(NC(C)C)C(O)c1ccc(O)c2[nH]c(=O)ccc12 (stereo not given) [procaterol] (10 µM),88% (inactive)
14,CN1C2CCC1CC(OC(=O)C(O)c1ccccc1)C2 (stereo not given) [Homatropine Bromide] (10 µM),108% (inactive)
15,C1CCC(NC2CCCCC2)CC1 [dicyclohexylamine] (10 µM),114% (inactive)
16,CS(=O)(=O)Nc1ccc([N+](=O)[O-])cc1Oc1ccccc1 [nimesulide] (10 µM),105% (inactive)
17,CC(C)C[C@@H](NC(=O)[C@H](C)NC(=O)CNC(=O)[C@@H](NC=O)C(C)C)C(=O)N[C@@H](C)C(=O)N[C@@H](C(=O)N[C@H](C(=O)N[C@@H](C(=O)N[C@@H](Cc1c[nH]c2ccccc12)C(=O)N[C@H](CC(C)C)C(=O)N[C@@H](Cc1c[nH]c2ccccc12)C(=O)N[C@H](CC(C)C)C(=O)N[C@@H](Cc1c[nH]c2ccccc12)C(=O)N[C@H](CC(C)C)C(=O)N[C@@H](Cc1c[nH]c2ccccc12)C(=O)NCCO)C(C)C)C(C)C)C(C)C [gramicidin] (10 µM),100% (inactive)
18,C[C@H](N)Cc1cccc(O)c1 [gepefrine] (10 µM),106% (inactive)
19,CNC1CC(c2ccc(Cl)c(Cl)c2)c2ccccc21 (stereo not given) [indatraline] (10 µM),114% (inactive)
20,N[C@@H](CSS(=O)(=O)O)C(=O)O [S-sulfo-L-cysteine] (10 µM),90% (inactive)
